Screens as filed in PubChem BioAssay.
HT1080 IDH1KD tx: kills HT-1080 cells with IDH1 knockdown | HT-1080 IDH1 knockdown viability, ATP luminescence, 48 h | Potency, µM (top dose mostly 46.1 µM), hits mostly cytotoxic | actives 2% (n = 360,000) | AID 686971
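Assay cells: HT-1080 with IDH1 knockdown, 750 per well, RPMI/5% FBS. Exposure: 48 h at 37 °C following 2 h pre-incubation. Read: CellTiter-Glo luminescence; fitted concentration-response, curve class assigned.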
uPA generation: inhibitors of cell surface uPA generation | cell surface uPA generation assay, qHTS | Potency, µM (titrated, usually from 38.3 µM), most hits filed as inhibitors | actives 0.31% (n = 330,000); active = well fitted inhibition curve with a large enough effect; inconclusive = small, poorly fitted or top-dose-only effect; inactive = no such curve, though single readings can be large or run the other way; tested in mouse RAW 264.7 cells; also: nearly all actives have a fitted effect of over 55% in size
TDP1 cell CPT: DT40-hTDP1 cell growth loss with CPT; AID 686979; chicken DT40 Tdp1-/-;hTDP1 cells + 20 nM CPT, ATP luminescence, 48 h; Potency, µM (series often up to 46.2 µM), actives largely listed as inhibitors; actives 12% (n = 420,000); also: nearly all actives have a fitted effect of over 55% in size
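Chicken DT40 Tdp1-/- cells complemented with human TDP1, 400 cells/well, exposed to compounds plus 20 nM camptothecin for at least 48 h at 37 C; viability read as ATP content by CellTiter-Glo luminescence.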
IL-1B inflam inh: inflammasome signaling inhibition, IL-1 beta readout; THP-1 LPS/ATP IL-1B secretion, AlphaLISA, 16 h; stronger effect = lower value; activity change, % at 57.5 µM; actives 4.7% (n = 360,000); in the data active = activity change below about -50%; inconclusive = mostly about -30% to -49%
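Secreted IL-1B measured by AlphaLISA bead assay after 16 h compound exposure of THP-1 cells; compounds (final up to 57.5 uM) added 1 h before LPS (250 ng/mL) and ATP (1.25 mM) stimulation; lower signal means less secretion.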
TDP1 cell noCPT: qHTS for Inhibitors of human tyrosyl-DNA phosphodiesterase 1 (TDP1): qHTS in cells in absence of CPT; DT40 Tdp1-/- hTDP1 cells, no CPT, ATP luminescence, 48 h; Potency, µM (series often up to 46.2 µM), hits mostly inhibitors; actives 15% (n = 420,000); also: nearly all actives have a fitted effect of over 55% in size
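Readout: luminescence from CellTiter-Glo after 30 min in the dark at RT. Cells: DT40 Tdp1-/- with stable hTDP1, 400/well. Exposure: compounds alone, ≥48 hr, 37 °C.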
HT1080-NT tox: kills 2HG-producing HT-1080-NT fibrosarcoma cells; actives 1.6% (n = 360,000); HT-1080-NT fibrosarcoma viability, CellTiter-Glo ATP luminescence, 48 h; Potency, µM (highest dose often 46.1 µM), most hits filed as cytotoxic;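 also: NT is the 2HG producing partner of a matched IDH1 knockdown line; nearly all actives have a fitted effect of over 55% in size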
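Luminescent CellTiter-Glo readout after 48 hours of compound exposure at 37 degrees C defined viability of HT-1080-NT cells. Activity was normalized to DMSO wells and cell-free media wells; concentration-response curves were fitted and assigned curve classes.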
Of the large screens only hits and unclear results are named; the others gave an inactive call. In the library only some 19% were active in any assay of this set; here they are far more common. Unless noted, calls follow the shape of the dose curve; as a rule, active = well fitted curve in the direction sought with a large enough effect; inconclusive = small, poorly fitted or top-dose-only effect, or another doubt; inactive = no such curve, though single readings can be large; an effect the other way counts as inactive or inconclusive.

CCN(CC)CCNCc1ccc(-c2ccc(Cl)cc2)o1	HT1080 IDH1KD tx inconclusive, TDP1 cell CPT inconclusive, TDP1 cell noCPT inconclusive, HT1080-NT tox 15.8µM
Clc1cc(CSc2ccccc2)nc(-c2ccccc2)n1	none
Cc1oc(-c2ccc(Cl)cc2)nc1CN1CCCC(C(=O)NC2CC2)C1 (configuration not stated)	TDP1 cell CPT 16µM, TDP1 cell noCPT 10µM
COc1ccccc1OCC(=O)N/N=C/C=C/c1ccc([N+](=O)[O-])o1	HT1080 IDH1KD tx inconclusive, TDP1 cell CPT 6.5µM, IL-1B inflam inh -100, TDP1 cell noCPT 7.3µM
Oc1ccc(C=NNC(=S)Nc2cccnc2)nc1	HT1080 IDH1KD tx inconclusive, TDP1 cell CPT 16µM, TDP1 cell noCPT 21µM, HT1080-NT tox inconclusive
CCCn1c(=O)[nH]c(=O)c2c1nc(-c1ccc(C#N)cc1)n2CCOC	none
CC(C)(C)c1ccc(S(=O)(=O)NC(=O)C2(C)CCN2C(=O)c2cccc3ccccc23)cc1 (configuration not stated)	none (no result: uPA generation)
CCNC(=O)C1CCCN(C(=O)c2cccc(Cl)c2)CC1 (configuration not stated)	none (no result: uPA generation)
COc1cc(C2CC(=O)Nc3c2c(=O)n(C)c(=O)n3C)cc(OC)c1OC (configuration not stated)	none (no result: HT1080 IDH1KD tx, uPA generation, IL-1B inflam inh, HT1080-NT tox)
Cc1sc(NC(=O)C2C3C=CC(C3)C2C(=O)O)c(C(N)=O)c1-c1ccc(C(C)C)cc1 (configuration not stated)	HT1080 IDH1KD tx inconclusive, TDP1 cell CPT inconclusive, TDP1 cell noCPT inconclusive
COc1cc(NC(=O)N(Cc2ccco2)C2CCN(C(C)=O)CC2)cc(OC)c1OC	none (no result: HT1080 IDH1KD tx, uPA generation, IL-1B inflam inh, HT1080-NT tox)
CCCc1cc(C(=O)Nc2cccc(-c3nn[nH]n3)c2)sc1C	none (no result: uPA generation)
CC(=O)Nc1ccc(Sc2ncccc2C(=O)Nc2ccc(OC(F)(F)F)cc2)cn1	TDP1 cell CPT 6.51µM, TDP1 cell noCPT 5.17µM
COc1ccc(-n2ccnc2SCC(=O)NCc2ccc(F)cc2)c(OC)c1	TDP1 cell CPT inconclusive, HT1080-NT tox inconclusive
CCO[C@H]1OC(C(=O)N2CCN(Cc3ccccc3)CC2)=C[C@@H](c2coc3ccccc3c2=O)[C@@H]1CCCO	TDP1 cell CPT 25.9µM, TDP1 cell noCPT 23.1µM
O=C(C1CCN(CCCc2ccccc2)CC1)N(CCc1ccccc1)Cc1ccccc1	HT1080 IDH1KD tx inconclusive, TDP1 cell CPT inconclusive, IL-1B inflam inh inconclusive, TDP1 cell noCPT 15µM, HT1080-NT tox inconclusive
COc1ccc(NC(=O)Cn2ccn(-c3ccc(F)c(F)c3)c(=O)c2=O)cc1Cl	none (no result: HT1080 IDH1KD tx, uPA generation, IL-1B inflam inh, HT1080-NT tox)
COc1ccc(O)c(CN2CCCN(c3nc(C)c4cc(C)c(C)cc4n3)CC2)c1	none (no result: HT1080 IDH1KD tx, uPA generation, IL-1B inflam inh, HT1080-NT tox)
COc1ccc(N(C(=O)c2snc(C(N)=O)c2N)C(C(=O)NC2CCCCC2)c2ccc(F)cc2)c(OC)c1 (configuration not stated)	TDP1 cell CPT 2.91µM, TDP1 cell noCPT inconclusive
Cc1ccc(C)c(NC(=O)CSc2nc(=O)n(Cc3ccccn3)c3c2CCC3)c1	TDP1 cell noCPT inconclusive (no result: HT1080 IDH1KD tx, uPA generation, IL-1B inflam inh, HT1080-NT tox)
COCCNC(=O)c1ccc(C)c(NC(=O)C2=C(C)OCCS2)c1	HT1080-NT tox inconclusive
C=CCN(CC=C)CCOc1cccc2ccccc12	IL-1B inflam inh -57, TDP1 cell noCPT inconclusive
Cc1ccc(C(=O)Nc2sc(C)c(C)c2C(=O)c2ccccc2)cc1	TDP1 cell CPT 16µM, IL-1B inflam inh inconclusive, TDP1 cell noCPT inconclusive
CC1=NN(C(N)=S)C(=O)C1N=Nc1ccc(Cl)cc1 (configuration not stated)	TDP1 cell CPT 0.52µM, TDP1 cell noCPT 1.5µM
COc1cccc(CCNC(=O)CC2C(=O)NCCN2Cc2ccc(C)o2)c1 (configuration not stated)	none
CC(C)c1ccc(C(O)c2nc3ccccc3n2C)cc1 (configuration not stated)	TDP1 cell CPT 21µM, TDP1 cell noCPT 21µM
Cc1cc(Cl)ccc1C(=O)C1CCCN(C(=O)c2ccsc2)C1 (configuration not stated)	TDP1 cell CPT inconclusive, TDP1 cell noCPT inconclusive
c1ccc2cc(C3OCC4(CCCC4)CO3)ccc2c1	TDP1 cell CPT inconclusive (no result: uPA generation)
COCCn1c(-c2ccc3ccccc3c2)nc2c1c(=O)[nH]c(=O)n2CC(C)C	TDP1 cell CPT inconclusive, TDP1 cell noCPT 23µM
COc1ccc(CN2CCNC(=O)C2CC(=O)NCc2csc(C)n2)c(F)c1 (configuration not stated)	none
Cc1cc2c(cc1C)C(c1ccccc1F)CC(=O)N2 (configuration not stated)	HT1080 IDH1KD tx inconclusive, TDP1 cell CPT inconclusive, TDP1 cell noCPT inconclusive, HT1080-NT tox inconclusive
